# Experimental data: PubChem BioAssay AID624255 (Broad Institute, 2012)
# Hit rate of the full screen: of about 77,000 compounds, about 4,600 (6%) were called active. Roughly 1% stayed inconclusive and do not appear here. Only a selection was taken, and actives are over-represented in it overall. Unmarked numbers belong to inactive results.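 How the source made its calls: active means mean inhibition above about 93%, with at least 55% of replicates each passing it (limit read from the data, passing the limit was not always enough); inconclusive means only one of those two conditions holds; inactive means neither condition holds.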
# Experiment: growth inhibition of T. cruzi in host fibroblasts – cell-based, beta-gal Tulahuen parasites, NIH3T3 host, luminescence, primary screen (AID 624255)
# Settings: T. cruzi beta-gal in NIH3T3, GalScreen luminescence, 90 h; at 8.34 µM; active compounds read high
row,SMILES,inhibition
1,C[C@@H]1CN([C@H](C)CO)C(=O)c2cc(NS(=O)(=O)c3cccs3)ccc2O[C@@H](C)CCCCO[C@@H]1CN(C)S(=O)(=O)c1cccs1,-40.5%
2,COc1ccc(S(=O)(=O)Nc2ccc3c(c2)C(=O)N([C@@H](C)CO)C[C@H](C)[C@H](CN(C)Cc2ccc(C(F)(F)F)cc2)OCCCC[C@@H](C)O3)cc1,63.1%
3,O=C(C1CCOCC1)N1C[C@H]2[C@@H](c3ccccc31)[C@@H](CO)N2Cc1ccccc1F,-22.5%
4,C[C@H](CO)N1C[C@H](C)[C@H](CN(C)S(=O)(=O)c2ccccc2)Oc2ncc(-c3cccc(C(F)(F)F)c3)cc2C1=O,118% (active)
5,OC[C@H]1[C@@H](c2ccc(C#CC3(O)CCCC3)cc2)[C@H]2CN(Cc3cncnc3)CCCCN21,60.8%
6,C[C@H](CO)N1C[C@H](C)[C@@H](CN(C)C(=O)Nc2ccnc(N3CCOCC3)c2)OCc2ccccc2-c2ccccc2C1=O,113% (active)
7,C[C@@H]1CN([C@H](C)CO)C(=O)c2cc(NC(=O)Nc3ccccc3)ccc2O[C@@H](C)CCCCO[C@H]1CN(C)Cc1ccc(C(F)(F)F)cc1,73.3%
8,C[C@@H]1CN([C@@H](C)CO)C(=O)c2cc(NC(=O)Nc3ccc4c(c3)OCO4)ccc2O[C@@H](C)CCCCO[C@@H]1CN(C)C(=O)Nc1ccc2c(c1)OCO2,-7.76%
9,O=C(c1ccc(F)cc1)N1CCCCN2[C@@H](CO)[C@H](c3ccc(-c4ccccc4)cc3)[C@@H]2C1,61.8%
10,COc1ccccc1S(=O)(=O)N[C@@H]1CC[C@H](CC(=O)N2CCOCC2)O[C@@H]1CO,16.9%
11,O=C(C[C@@H]1C[C@H]2c3cc(NC(=O)C4CCC4)ccc3O[C@H]2[C@@H](CO)O1)NCc1ccc2c(c1)OCO2,106% (active)
12,CC(C)NC(=O)Nc1ccc2c(c1)C(=O)N([C@H](C)CO)C[C@H](C)[C@H](CN(C)C(=O)Nc1ccc(C(F)(F)F)cc1)OCCCC[C@@H](C)O2,104% (active)
13,COc1ccc(S(=O)(=O)N(C)C[C@@H]2OCc3ccccc3-c3ccccc3C(=O)N([C@@H](C)CO)C[C@@H]2C)cc1,28.9%
14,O=C(CN1CCOCC1)N1CCCCN2[C@@H](CO)[C@H](c3ccc(-c4ccccc4)cc3)[C@@H]2C1,112% (active)
15,Cc1ccc(S(=O)(=O)N[C@H]2CC[C@@H](CC(=O)NCCCN(C)C)O[C@H]2CO)cc1,-52%
16,O=C(C[C@@H]1CC[C@H](NC(=O)Cc2ccccn2)[C@H](CO)O1)NCCc1ccncc1,-62.5%
17,C[C@@H]1CN([C@@H](C)CO)S(=O)(=O)c2ccc(C#CCN(C)C)cc2O[C@@H]1CN(C)CC1CC1,-40.3%
18,N#C[C@@H]1[C@@H](c2ccc(C#Cc3cccc(F)c3)cc2)[C@H](CO)N1C(=O)C1CCOCC1,83.9%
19,C[C@@H]1CCCCO[C@@H](CN(C)Cc2ccc(C(F)(F)F)cc2)[C@H](C)CN([C@H](C)CO)C(=O)c2cc(NS(=O)(=O)c3ccc(F)cc3)ccc2O1,56.1%
20,CCCNC(=O)N(C)C[C@@H]1Oc2ncc(C#Cc3ccccc3F)cc2C(=O)N([C@@H](C)CO)C[C@H]1C,116% (active)
21,COc1cccc(C#Cc2cnc3c(c2)C(=O)N([C@@H](C)CO)C[C@H](C)[C@@H](CN(C)C(C)=O)O3)c1,-12.9%
22,CCC(=O)N1CCCCN2[C@H](C1)[C@@H](c1ccc(/C=C/c3ccccc3)cc1)[C@@H]2CO,105% (active)
23,CO[C@H]1CN(C)C(=O)c2cc(NC(=O)C3CCC3)ccc2OC[C@H](C)N(Cc2nccs2)C[C@H]1C,16.8%
24,CN(C)C(=O)c1ccc(-c2ccc([C@@H]3[C@@H](CO)N4CCCCN(Cc5cncnc5)C[C@@H]34)cc2)cc1,55.5%
25,C[C@@H]1CCCCO[C@H](CN(C)S(C)(=O)=O)[C@@H](C)CN([C@@H](C)CO)C(=O)c2cc(NC(=O)CCC(F)(F)F)ccc2O1,31.3%
26,C/C=C/c1ccc([C@@H]2[C@@H](CO)N(C(=O)CC)[C@H]2CN(C)C(=O)C2CC2)cc1,15%
27,C[C@H]1CN([C@@H](C)CO)C(=O)Cc2cc(NS(=O)(=O)c3ccccc3)ccc2O[C@H]1CN(C)Cc1ccc(C(=O)Nc2ccccc2N)cc1,48%
28,CN1CCN(C(=O)C[C@@H]2C[C@@H]3c4cc(NC(=O)c5ccc6c(c5)OCO6)ccc4O[C@@H]3[C@H](CO)O2)CC1,8.43%
29,CC=Cc1ccc2n(c1=O)C[C@@H]1[C@@H](CO)[C@H](C(=O)NCC3CC3)[C@H]2N1C(=O)c1ccccc1 (mixture of isomers),35.2%
